In all, about 69,000 compounds went through this assay and about 8,600 (12%) showed an effect of 50% or more. Shown is part of a subset that was picked to be rich in strong results.
system: Plasmodium berghei; experiment: Screen against P. berghei liver stage (PbLuc), transformed with Luciferase, at 10uM; assay type: functional, HepG2; conditions: tested at 10 uM

| SMILES | INHIBITION [%] |
| --- | --- |
| CCN(CC(=O)Nc1cc(Cl)ccc1C)C(=O)c1ccncc1 | -10.8 |
| O=C1CCCC2=Nc3nonc3NC(c3ccccc3F)C12 (stereo not given) | 12.3 |
| CCC(Cn1ccc2[nH]c(=O)c(C#N)cc2c1=O)OC (stereo not given) | 3.82 |
| NC(=O)C1CCN(C(=O)NCCNc2ccccn2)CC1 | 21.9 |
| c1nn(C2CCCCC2)cc1-c1cncn1CCCN1CCCCC1 | 18.75 |
| O=C(NC1CC1)N1CCCC2(CCCCN2)C1 (stereo not given) | 13.7 |
| COc1cc(N2C[C@@H]3COC[C@]3(COc3ncccc3F)C2)ncn1 | 73 |
| Cc1cnc(N2CCC[C@@H]3CN(CC(=O)N(C)C)C[C@@H]32)nc1 | 52.3 |
| CS(=O)(=O)c1cccc(C(=O)NCC2Cc3ccccc3O2)c1 (stereo not given) | 9.06 |
| O=C(C1CCC1)N1CC[C@H](O)[C@@H]1Cc1cccnc1 | 32.1 |
| c1ccc([C@@H]2CN(Cc3cccnc3)C[C@H]2c2cc[nH]n2)cc1 | 27.2 |
| O=C1NCCN1C1CCN(Cc2nc(-c3ccsc3)no2)CC1 | 85.4 |
| COc1ncccc1CN1CCC2[C@H]1CCN2CCN(C)C (stereo not given in full) | -20.1 |
| Cc1nc2n(n1)CC(NCC(=O)NCCC1=CCCCC1)CC2 (stereo not given) | 40.4 |
| CCC(CNC(=O)c1ccccn1)N1CCc2ccccc2C1 (stereo not given) | 40.5 |
| CC(=O)N1C[C@H]2CC[C@@H](C1)N(S(=O)(=O)c1cc(F)ccc1C)C2 | -18.1 |
| CC(C)OCCOCc1cccc(NC(=O)NCC(=O)N(C)C)c1 | 44.4 |
| CCc1nc2n(n1)CC(NCC(=O)Nc1cc(C)nn1C)CC2 (stereo not given) | 5.03 |
| CNC1CCCN(Cc2noc(C3CC3)n2)C1 (stereo not given) | -17.4 |
| Cc1csc(C2CCCN(C(=O)c3c(C)nn4cccnc34)C2)n1 (stereo not given) | -2.53 |
| CC(C)c1nc(CN(CC(N)=O)C(C)C)cs1 | 31.8 |
| CCc1nc(C)c(C(=O)NCCNC(=O)c2cccs2)s1 | 58 |
| COc1cc(CNCc2ccnc(N3CCCC3)c2)cc(OC)c1 | 59.6 |

| SMILES | INHIBITION [%] |
| --- | --- |
| Cc1cc(N)n(-c2ccc3nnc(C)n3n2)n1 | 37.5 |
| COc1ccc(C)cc1C(C(=O)O)N1CCN(Cc2ccccn2)CC1 (stereo not given) | 26.7 |
| Cc1cc(C)n(CC2CCCN2C(=O)c2ccc3c(c2)OCO3)n1 (stereo not given) | 52.1 |
| CCn1ccnc1CN1CCCN(C(=O)c2scnc2C)CC1 | 13.64 |
| COCCn1nc(C(=O)N(C)Cc2cccnc2)ccc1=O | 6.72 |
| CO[C@H]1CCN(C(=O)c2cc(C)on2)C[C@@H]1Cc1ccccc1 | 2.58 |
| O=c1[nH]c(CCN2CCCC2Cn2cccn2)nc2ccccc12 (stereo not given) | 14.4 |
| COc1ccc(CC(=O)N2C[C@H]3CN(Cc4ccccn4)C[C@H]3C2)cc1 | 18.6 |
| O=C(c1ccc(F)cc1)N1C[C@H]2CCC[C@@]2(COCc2ccccn2)C1 | 40.9 |
| CC(C)N1[C@H](Cn2cncn2)C[C@@H]2CN(Cc3ccsc3)CC[C@@H]21 | 47.5 |
| N#Cc1ccccc1OCCN1CCCC1Cn1cncn1 (stereo not given) | 48.1 |
| COCCOCC(=O)N1CCc2cc(Cl)cc(Cl)c2C1 | 1.86 |
| CCOc1ccccc1CNC(=O)N1CCC(n2cncn2)CC1 | 63.5 |
| Cc1nccc(C(=O)N2CCCC(c3cc(C(F)(F)F)[nH]n3)C2)n1 (stereo not given) | 40 |
| O=C(NCC(=O)N1CCCC1Cc1cccc(F)c1)C1CCCC1 (stereo not given) | 7.19 |
| Cc1nn(C)c2nc(-c3ccccn3)nc(NCCC3CCCN3C)c12 (stereo not given) | 11.2 |
| Cn1cc2c(n1)C(COCC1CC1)CN(Cc1ccccn1)C2 (stereo not given) | 12.5 |
| Cc1nc(CN2CCN(Cc3ccoc3)Cc3cccnc32)cs1 | 21.6 |
| Cc1cc(F)c(C(C(=O)O)N2CCN(Cc3ccccn3)CC2)cc1Cl (stereo not given) | 66.6 |
| COc1cccc2c1ccn2CCC(=O)N1CCCC(C(=O)O)C1 (stereo not given) | -22.9 |
| COc1ccc(C(N)=O)cc1NCc1ncc(C(C)(C)C)o1 | 15.7 |
| c1ccc(-c2nc(CN3CCOC(Cn4cncn4)C3)cs2)cc1 (stereo not given) | 18.2 |
| CN(CCNC(=O)c1cnc(-c2ccncc2)nc1)S(C)(=O)=O | 25.1 |

| SMILES | INHIBITION [%] |
| --- | --- |
| O=C(NCc1cn2c(n1)CN(Cc1cccc(F)c1)CC2)C1CCC1 | -14.4 |
| O=C(c1ccccc1)N1CCC2(CC1)CNc1c(F)cccc12 | 60.3 |
| COCCN(C(=O)c1ccn(-c2ccc(OC)cc2)n1)C(C)C(N)=O (stereo not given) | 0.0996 |
| CN1CC2(CCN(Cc3ccoc3)CC2)COc2ccccc2S1(=O)=O | 13.7 |
| CC1CCN(CCNC(=O)c2scnc2Cl)CC1 | 40.2 |
| N#Cc1ccc(NC(=O)N2CCCCC2CN2CCCC2=O)cc1 (stereo not given) | 44.9 |
| CC(C)C1CN(c2cccc(C#N)n2)CCCN1CC1CC1 (stereo not given) | 33.9 |
| CCN(Cc1nccs1)Cc1cc(Cl)ccc1OC | 15.3 |
| CN1CCN(C=C2N=C(c3cc(-c4ccccc4F)n[nH]3)ON2)CC1 | 49.4 |
| Cc1cc(C)cc(CCC(=O)N(C)CCc2cn[nH]c2)c1 | -10.2 |
| Cc1nccn1CCCNC(=O)C1CCCCN1Cc1ccncc1 (stereo not given) | -2.07 |
| CN(Cc1ccccc1F)C(=O)COC(=O)c1cc(Cl)c[nH]1 | 29.9 |
| C[C@@H]1CN(Cc2cc(C3CCCCC3)no2)CC[C@]1(C)O | 61.1 |
| N#Cc1ccc(CN(CC(N)=O)Cc2cccc(F)c2)cc1 | 17.1 |
| Cn1cc(NC(=O)Cc2cccs2)c(=O)n(C)c1=O | -7.16 |
| CC(C)CN1CCn2nc(CNc3ncnc4[nH]ccc34)cc2C1 | -2.39 |
| CCn1cncc1CNc1ccc(-c2nc(CC(C)C)no2)cn1 | 52 |
| O=S(=O)(CCNCc1ccc2c(c1)CCO2)N1CCOCC1 | -3.19 |
| CN1CCCC1c1cccc(Cc2ccccc2F)n1 (stereo not given) | 76.2 |
| O=S(=O)(N[C@@H]1CCO[C@]2(CCN(CC3CCOCC3)C2)C1)C1CC1 | 1.48 |
| CC(=O)N1CCCC2(CCN(c3ccccc3)C2=O)C1 (stereo not given) | 2.58 |
| O=C(CSC1=NS(=O)(=O)c2cc(Cl)ccc2N1)c1ccccc1 | 11.8 |
| COCCN1CCN(C=C2NN=C(c3occc3C)O2)CC1 | 43.4 |

| SMILES | INHIBITION [%] |
| --- | --- |
| Cn1nc(Cn2cccn2)c2c1CN(C1CCOC1)C2 (stereo not given) | -4.02 |
| CNS(=O)(=O)c1ccc(CN2CCN3CCNC(=O)C3C2)cc1 (stereo not given) | 49.9 |
| O=C(NCc1cc(-c2ccccc2)no1)NCC1CCCO1 (stereo not given) | 1.06 |
| CC(C)N1CCC(C(=O)N2CCC(c3ccc(F)cc3)C2)CC1 (stereo not given) | 73 |
| Cc1cccc(CN2CCOC3(CCCN(CC(=O)N(C)C)C3)C2)n1 (stereo not given) | 59.3 |
| Cn1cc(-c2cnc(-c3ccnn3C)nc2)cc1C(=O)N1CCCC1 | -4.26 |
| Cc1nc(CN2CCN(CC(O)CN3CCOCC3)CC2)oc1C (stereo not given) | 4.34 |
| COc1cc(OC)cc(-c2cc(N)on2)c1 | 12.8 |
| O=C(C1CCCC1)N1CCC(Nc2ccncn2)CC1 | 49.9 |
| CCCC(=O)N1CCC(C(=O)NCCNc2ncccn2)CC1 | 21.6 |
| N#Cc1c2n(c3c(N)ncnc13)CCCCC2 | 44.4 |
| Cc1cnccc1CN1CC[C@@](C)(O)[C@H](Oc2cccc(F)c2)C1 | 56 |
| O=C(c1ccc[nH]1)N1CCCC(c2cc(C(F)(F)F)[nH]n2)C1 (stereo not given) | 54.4 |
| Cc1cc(C)c(-n2cc(CCO)cn2)cc1C | -50.3 |
| Cc1nc([C@@H]2C[C@H]3CN(Cc4scnc4C)C[C@H]3O2)no1 | -35.2 |
| CS(=O)(=O)CCCC(=O)Nc1cc(Cl)c(Cl)cn1 | 15.7 |
| Cc1cnc(CN2CCN(C(C)c3nc(C4CC4)no3)CC2)cn1 (stereo not given) | 24.7 |
| CCC(C)(C)CC(=O)NC(C)C(=O)Nc1ccc(-n2cncn2)cc1 (stereo not given) | 26 |
| Cc1cc(Cc2cccc(C(F)(F)F)c2)cc(C2CCCNC2)n1 (stereo not given) | 80.5 |
| Cc1nc(CN2CCN3C[C@H](Oc4cncnc4)C[C@H]3C2)cs1 | 88.3 |
| Cc1ccc(N2CCCC(NCc3cc(C)on3)C2)nn1 (stereo not given) | 27.4 |
| Cc1ccc(-c2n[nH]cc2CNCC2CCS(=O)(=O)C2)o1 (stereo not given) | -29.4 |
| Cn1nc(CN2CCCCC2)c2c1CN(C(=O)c1cccc(C#N)c1)C2 | 46.3 |

| SMILES | INHIBITION [%] |
| --- | --- |
| Cc1cc(CS(=O)(=O)C(C)c2ccc(F)cc2)on1 (stereo not given) | -41 |
| CC(C)(C)c1ccc(OCC(N)=O)c(CN2C[C@H]3CC(O)C[C@H]3C2)c1 (stereo not given in full) | 25.8 |
| COCCN1CCC1c1cc(N)nc(C)n1 (stereo not given) | 26.7 |
| CC(=O)c1ccn(CC(=O)Nc2nn(CC3CC3)c3ccccc23)n1 | 71.9 |
| CCC1CN(C(=O)c2csc3nc(-c4ccc(Cl)cc4)cn23)CCN1 (stereo not given) | 56.1 |
| O=C(c1cnc(-c2cccnc2)nc1)N1CCC(c2ccncc2)CC1 | 21.8 |
| CCc1nnc2n1CCN(Cc1ncc(-c3ccc(F)cc3)o1)C2 | -3.235 |
| c1ccc(NCc2cn3c(n2)CN(Cc2ccoc2)CC3)nc1 | -13.7 |
| CN1CCc2[nH]nc(C(=O)N3CCC4(CN(C)C(=O)O4)C3)c2C1 (stereo not given) | 48.9 |
| CCCn1ncc(C(=O)NC2CCN(CC3CCCO3)CC2)c1C (stereo not given) | 34.4 |
| Cc1nc(CN2CCCC2Cn2ccnc2C(C)C)nc2ccccc12 (stereo not given) | 30.4 |
| CCc1nnc2n1CCN(C(C(=O)NC1CC1)c1ccc(F)cc1)C2 (stereo not given) | 2.61 |
| CC(C)N(C)Cc1n[nH]c2c1CCN(C(=O)c1ccc[nH]1)C2 | 2.79 |
| Cc1cs/c(=N\C(=O)Cn2nc(N3CCSCC3)ccc2=O)[nH]1 | 10.1 |
| N#Cc1cccc(N2CCC3(CC2)Nc2ccccc2NC3=O)n1 | 14.3 |
| NC(=O)CC1CCN(C(=O)NCc2ccccc2-n2cccn2)CC1 | 56.3 |
| Cc1ccc(N2CC[C@@H]3O[C@@H](COCc4cccnc4)CC[C@@H]32)nn1 | 4.02 |
| COc1cccc(-c2cnc(C3CCNCC3)cn2)c1 | -28.6 |
| COCCC1(CO)CCCN(C(=O)c2cc(=O)[nH]c(=O)[nH]2)C1 (stereo not given) | 0.33 |
| CCOC(=O)C(C)Nc1ccc(CCN2CCOCC2)cc1 (stereo not given) | -30.1 |
| CCS(=O)(=O)NCC1OCCc2cn(CC3CCOCC3)nc21 (stereo not given) | 66.8 |
| Cc1nnc(SCc2ccccn2)s1 | 44.1 |
| CSc1ncccc1C(=O)NCCC(O)c1ccco1 (stereo not given) | 53.2 |
